Source: PubChem (National Center for Advancing Translational Sciences (NCATS))
TDP1 cell noCPT: qHTS for Inhibitors of human tyrosyl-DNA phosphodiesterase 1 (TDP1): qHTS in cells in absence of CPT. AID 686978, 2013. DT40 Tdp1-/- hTDP1 cells, no CPT, ATP luminescence, 48 h. actives 15% (n = 420,000). Potency, µM (highest dose often 46.2 µM), inactives show top-dose activity change, negative = growth inhibition, most hits filed as inhibitors; note: nearly all actives have a fitted effect of over 55% in size
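Growth of hTDP1-complemented DT40 Tdp1-knockout cells is measured by ATP luminescence after at least 48 hr compound exposure at 37 °C, with DMSO substituting for the 20 nM CPT used in the parallel screen.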
HT1080-NT tox: kills 2HG-producing HT-1080-NT fibrosarcoma cells. Potency, µM (highest dose often 46.1 µM), without a hit: at the top dose activity, negative = less viability, actives largely listed as cytotoxic. HT-1080-NT fibrosarcoma viability, CellTiter-Glo ATP luminescence, 48 h. AID 686970. actives 1.6% (n = 360,000);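 note: NT is the 2HG producing partner of a matched IDH1 knockdown line; 0% = DMSO-treated cells and -100% = media-only wells without cells; nearly all actives have a fitted effect of over 55% in size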
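Read-out is CellTiter-Glo luminescence after 10 minutes at room temperature, following 48 hours' compound treatment of HT-1080-NT cells (750 cells/well, RPMI, 5% FBS, 37 degrees C).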
KB-V1 cytotox: kills drug-selected multidrug resistant KB-V1 cells | KB-V1 MDR cells viability, CellTiter-Glo, 72 h | Potency, µM (series often up to 46.1 µM), actives largely listed as cytotoxic | actives 3.4% (n = 400,000) | AID 1347076; note: nearly all actives have a fitted effect of over 60% in size
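KB-V1 MDR subline cells in DMEM (phenol-red free, 10% FBS) exposed to compounds in qHTS concentration series for 72 h at 37 degrees C. Viability read by CellTiter-Glo luminescence; concentration-effect curves fitted after normalization and correction.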
HT1080 IDH1KD tx: toxicity to HT-1080 IDH1 knockdown cells (counter line) | Potency, µM (top dose mostly 46.1 µM), for inactives: top-dose activity, negative = toxicity, hits mostly cytotoxic | HT-1080 IDH1 knockdown viability, ATP luminescence, 48 h | AID 686971 | actives 2% (n = 360,000);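 note: 0% = DMSO wells and -100% = cell-free medium wells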
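Cytotoxicity counter-line: IDH1KD HT-1080, 48 h, CellTiter-Glo. Curves classed by r2, magnitude and activity.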
KB-3-1 cytotox: kills parental KB-3-1 adenocarcinoma cells; KB-3-1 viability, CellTiter-Glo ATP luminescence, 72 h; Potency, µM (highest dose often 46.1 µM), usual class: cytotoxic; actives 1.4% (n = 400,000); note: nearly all actives have a fitted effect of over 60% in size
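Cells are dispensed, compounds pinned in, plates held at 37 °C for 72 h, then CellTiter-Glo is added and luminescence read after 10 minutes. Cell line: parental KB-3-1 in phenol-red-free DMEM, 10% FBS.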
DT40 TDP1 CPT: growth inhibition of DT40 Tdp1-/-;hTDP1 cells with camptothecin (screen for TDP1 inhibitors); AID 686979; Potency, µM (titrated, usually from 46.2 µM), without a hit: at the top dose activity change, negative = growth inhibition, most hits filed as inhibitors; actives 12% (n = 420,000); chicken DT40 Tdp1-/-;hTDP1 cells + 20 nM CPT, ATP luminescence, 48 h; note: nearly all actives have a fitted effect of over 55% in size
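Chicken DT40 Tdp1-/- cells complemented with human TDP1, 400 cells/well, exposed to compounds plus 20 nM camptothecin for at least 48 h at 37 C; viability read as ATP content by CellTiter-Glo luminescence.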
Active calls of the source: *; i = inactive; ? = inconclusive; nt = not tested or not shown; ! = not active in a repeat; [ ] = remark or other dose. This is a sample that favours compounds with a hit; in the whole collection about 19% have one here. Calls come from the whole dose curve; as a rule, active = well fitted curve in the direction sought with a large enough effect; inconclusive = small, poorly fitted or top-dose-only effect, or another doubt; inactive = no such curve, though single readings can be large; an effect the other way counts as inactive or inconclusive. Unless noted, % is set by controls: 0 for no effect and ±100 for the full control effect; potency is the fitted concentration of half-maximal effect.

SMILES	TDP1 cell noCPT	HT1080-NT tox	KB-V1 cytotox	HT1080 IDH1KD tx	KB-3-1 cytotox	DT40 TDP1 CPT
CCN1C(=O)[C@@H]2[C@@H](c3ccc(-c4cc(C(C)=O)cs4)cc3)N3CCC[C@@]3(C(=O)OC)[C@@H]2C1=O	?	-4.6%	i	0.9%	i	?
Cc1nc(C)c(-c2nnc(-c3ccc(C(C)(C)C)cc3)o2)cc1C(=O)NN	23.1µM*	-13.3%	i	-22.0%	i	?
Cn1c(Cc2ccccc2)[n+](C)c2ccccc21	14.6µM*	-10.0%	i	-16.5%	?	?
O=C(NCc1ccccc1)c1cccc(NC(=O)c2ccccc2)c1	-14.8%	?	i	?	23.1µM*	?
COc1ccc(CN2CCN(Cc3ccc(C(F)(F)F)cc3)CC2)cc1	23.1µM*	-0.4%	i	-16.7%	?	?
COc1ccc(C(=O)NC2CCCc3c2cnn3-c2ccccc2F)o1 (configuration not stated)	?	?	i	-4.0%	i	-29.3%
CC(=O)Nc1sc(C)c(C)c1C(=O)OCC(=O)Nc1ccccc1	-16.6%	5.2%[9.24 µM]	i	-3.1%	i	?
CCCCOc1ncnc2c1[nH]c1ccccc12	7.31µM*	-17.5%	i	14.6µM*	?	10.3µM*
Cc1cccc(NS(=O)(=O)c2ccc(C(=O)N3CCC3)cc2)c1C	?	-0.1%	i	-4.8%	i	-14.6%
CC(C)(C)OC(=O)N1CCC(c2nnc(SCc3ccccc3)o2)CC1	nt	nt	?	nt	i	nt
Cc1ccccc1CS(=O)(=O)CCC(=O)NCc1ccc(F)cc1Cl	-0.2%	-9.0%	i	-0.3%	i	-10.7%
COc1ccc2c(c1)sc1nc(-c3ccccc3)cn12	0.92µM*	2.59µM*	?	4.61µM*	2.31µM*	0.517µM*
Cc1cc(C)cc(-n2ncc3c2CCCC3NC(=O)c2ccccc2N2CCOCC2)c1 (configuration not stated)	16.4µM*	?	?	16.4µM*	?	?
COc1ccc(-n2nc3c(c2NC(=O)c2c(F)cccc2Cl)CS(=O)C3)cc1 (configuration not stated)	-0.3%	17.7%	i	2.7%	i	7.2%
O=C(NNC(=S)NC1CCCCC1)c1ccccc1Br	?	13.4%	i	0.0%	i	?
O=C(CSc1nc2ccccc2s1)Nn1cnnc1	6.8%	1.8%	i	-7.3%	i	18.4µM*
O=C(NCC(=O)N1CCN(c2ccccn2)CC1)c1ccc(Br)o1	31.8%	18.2%	i	5.6%	i	-22.0%
COc1ccc(N(CC(=O)Nc2cccnc2)S(=O)(=O)c2ccccc2)cc1OC	-14.7%	-8.3%	i	0.8%	i	-11.2%
COc1ccccc1C1CN(Cc2cccc3c2OCO3)Cc2ccccc2O1 (configuration not stated)	-18.2%	nt	nt	nt	nt	-124.4%[9.04 µM]
CS(=O)(=O)Nc1cccc(NC(=O)c2cccc3c(-c4ccc(F)c(F)c4)coc23)c1	?	?	?	?	?	14.6µM*
Cc1ccc(C(C)C)c(OCC(O)CN(C)Cc2ccccc2)c1 (configuration not stated)	?	?	i	?	i	23.1µM*
O=C(NCC(c1cccs1)N1CCOCC1)c1cccc([N+](=O)[O-])c1 (configuration not stated)	0.8%	?	i	?	i	4.9%
Cc1ccc(NCC(=O)Nc2ccc(F)c(Cl)c2)cc1S(=O)(=O)N1CCOCC1	20.6µM*	-12.8%	?	-16.9%	i	?
CC(=O)C[C@@H](O)CC(=O)[C@@H]1OC(=O)CCCCCCCCc2ccccc21	?	0.0%	i	0.0%	i	?
Cc1ccc(Cn2c(Cc3ccccc3)nc3ccccc32)cc1	16.4µM*	-18.4%	?	-11.9%	i	18.4µM*!
SMILES	TDP1 cell noCPT	HT1080-NT tox	KB-V1 cytotox	HT1080 IDH1KD tx	KB-3-1 cytotox	DT40 TDP1 CPT
COC(=O)C1=C(C)OC(N)=C(C#N)C1c1cc(OC)c(OCC(N)=O)cc1Cl (configuration not stated)	?	7.4%	i	1.5%	i	?
O=c1ccn(-c2cccc(C(F)(F)F)c2)nc1-c1ccn(-c2ccccc2F)n1	?	-1.6%	?	-12.9%	i	?
CC(C)(C)c1cc(NC(=O)c2ccc(OC3CCCC3)cc2)no1	?	-24.1%	16.4µM*	?	?	?
Nc1nccnc1C(=O)OCC(=O)c1ccc[nH]1	-5.4%	15.1%	i	12.9%	i	-3.5%
Cc1cccc(-[n+]2c(C)cc(C)c3c(=O)[nH]c(=O)[nH]c32)c1	-87.1%	2.7%	i	-3.3%	i	?
Cc1cn([C@H]2C[C@H](O)[C@@H](CNC/C=C/c3ccccc3[N+](=O)[O-])O2)c(=O)[nH]c1=O	?	-0.3%	i	1.9%	i	-7.3%
Cc1nc(-c2cccc(NC(=O)Cc3ccccc3)c2)cs1	?	1.8%	16.4µM*	-3.1%	i	3.3%
CSc1ccc(/C=N/n2c(C)cc(C)cc2=O)cc1	-16.8%	4.4%	i	-1.3%	i	-10.7%
Cc1ccc(OC(C)c2nnc(N)s2)cc1Cl (configuration not stated)	?	0.3%	?	-19.0%	?	20.6µM*
O=C(COc1ccc(Cl)cc1)Nc1ccccc1C(=O)NCc1cccnc1	23.1µM*	-8.3%	nt	-1.4%	nt	?
O=C(CNCc1ccccc1)Nc1ccc(Oc2ccccc2)cc1	?	7.31µM*	i	6.51µM*	5.17µM*	13.9%
CCc1ccc(NC(=O)C2CCCN2c2nn3c(=O)cc(C)nc3s2)cc1 (configuration not stated)	?	0.7%	i	-8.1%	i	-11.8%
C=CCn1c(NCCc2ccccc2)nc2c1c(=O)n(C)c(=O)n2C	8.2µM*	-15.3%	9.2µM*	?	?	9.2µM*
O=C(NC1CCCCC1)c1[nH]c(C(F)(F)F)nc1-c1ccccc1	-12.2%	4.1%	i	-4.0%	i	?
